aSyn 5UTR act: Activators via SNCA 5'UTR binding, MLPCN | alpha-synuclein 5'UTR reporter, activators screen | activity score, % (tested at 7.5 µM), hits read low | 7.1% of 300,000 active | AID 1814; in the data active = activity score below about -60%
Numbers without * were called inactive. Not all results are given here.

SMILES | aSyn 5UTR act
N#C/C(=C(/O)c1ccc(F)cc1)c1nc2ccccc2s1 | -136*
S=c1nc2ccccc2c2nc(-c3ccccc3)[nH]n12 | -64*
C=CCc1cc(/C=C2/NC(=S)NC2=O)cc(OC)c1O | 52
O=C(N/N=C/C1CCCCC1)c1ccccn1 | -116*
CCOC(=O)C1CCN(C(=O)COc2ccc(Cl)cc2)CC1 | -75*
CC(=O)c1ccc(Nc2nc(=O)c3cccnc3s2)cc1 | -124*
Cc1ccc(Nc2ncccc2C(N)=O)cc1 | -139*
Cc1nc2ccc(NC(=O)Cc3cccc(F)c3)cc2s1 | -80*
CCC1(COC(=O)Nc2cccc(Cl)c2)COC1 | -93*
COc1cc2c(cc1NC(=O)COC(=O)[C@@H](NS(=O)(=O)c1cccc(Cl)c1)C(C)C)oc1ccccc12 | -103*
Cc1c(N)ccc(-n2nc3ccccc3n2)c1C | -65*
CCOC(=O)c1c(C)n(-c2ccc(C)cc2)c2ccc(OCC(O)CNCC3CCCO3)cc12 (stereo not given) | 75
COc1ccc(OC)c(C(=O)Cn2nnc(-c3ccc(N4CCOCC4)cc3)n2)c1 | -135*
O=C(NNC(=O)c1ccccc1O)c1ccc(Br)cc1 | -116*
Oc1ccc(NC(=S)N=Nc2c(O)[nH]c3ccccc23)cc1 | -131*
COc1cccc(CNC(=O)CCS(=O)(=O)c2ccc3c(c2)NC(=O)CO3)c1 | 99
O=C(N/N=C/c1cccc(F)c1)c1cc(-c2ccco2)nc2ccccc12 | -120*
Cc1ccc(NC(=O)c2cccc(S(C)(=O)=O)c2)cc1 | -83*
CCN(CC)CCCN(C(=O)c1cccs1)c1nc(-c2ccc(OC)cc2)cs1 | -101*
CN(c1ccc(C(=O)Nc2ccc3c(c2)OCO3)cc1)S(C)(=O)=O | -103*
C/C(=N\NC(=O)c1cccs1)c1ccc2c(c1)OCO2 | -74*
O=C(CS(=O)(=O)c1ccccc1)c1ccc2c(c1)OCCO2 | -132*
O=C1OC(c2ccc(Cl)cc2)/C(=C(/O)c2ccccc2)C1=O (stereo not given) | -67*
Cc1ccc2nc(-c3ccc(NC(=O)CCS(=O)(=O)c4ccccc4)cc3)sc2c1 | 62
COc1cccc(C(=O)Nc2ccc(N(C)C)cc2)c1OC | -214*
SMILES | aSyn 5UTR act
O=C(O)c1cccc(N/N=C/c2cn(-c3ccccc3)nc2-c2cccs2)c1 | -68*
Nc1nonc1-n1nnc(C(=O)N/N=C/c2ccc(OCc3ccc(F)cc3)cc2)c1COc1ccccc1 | -122*
O=C1CS/C(=N/N=C/c2ccccc2)N1Cc1ccco1 | -81*
COc1cccc(C(=O)NC(=O)Nc2cc(C)[nH]n2)c1 | -140*
C/C(=N\NC(=O)c1c[nH]c2ccccc12)c1ccc2c(c1)OCO2 | -98*
O=C(c1ccccc1)c1nc[nH]c1C(=O)Nc1ccccc1 | -91*
Cc1ccc(C(=O)C2Oc3ccccc3C3CC(c4ccc(C)cc4)=NN23)cc1 (stereo not given) | -82*
Clc1ccc(-c2noc(CCCc3ccccc3)n2)cc1 | -97*
COCCNc1oc(-c2ccc(Cl)cc2)nc1C#N | -162*
O=C(CSc1nnc(-c2ccccc2Cl)o1)N1CCCC1 | -68*
CS(=O)(=O)c1ccc2nc(NC(=O)c3cccc(Cl)c3)sc2c1 | -72*
COC(=O)c1c(C)[nH]c(C(=O)/C=C/c2cccc(Cl)c2)c1C | -232*
Cc1cc(C(=O)CSc2nnnn2C)c(C)n1-c1cccc(F)c1 | -131*
N#C/C(=N\Nc1cccc(F)c1)C(=N)N1CCCCCC1 | -95*
Cc1ccc(CSc2nccc(-c3c(C)nc4ccccn34)n2)cc1 | -70*
CN1C(=O)NC(c2ccc(O)cc2)C(C(=O)c2cccs2)C1(O)C(F)(F)F (stereo not given) | -100*
CN1CCc2c(sc(/N=C/c3cccs3)c2C(N)=O)C1 | -75*
O=C(Nc1ccccc1F)c1ccc([N+](=O)[O-])s1 | -115*
CC(C)(C)C(=O)[C@H]1[C@H](c2ccccc2)[C@@]2(N=C(c3ccccc3)OC2=O)C2c3ccccc3C=NN21 (stereo not given in full) | -83*
CC1N(C)c2cc(NC(=O)c3ccco3)ccc2C1(C)C (stereo not given) | -81*
Oc1ccc(-c2cccc(-c3ccc(O)cc3)n2)cc1 | -68*
O=C(Nc1ccc(NC(=O)c2ccco2)c(Cl)c1)c1ccccc1 | -99*
COc1ccc2nc(SCC(=O)N3CCCCC3)c(C#N)cc2c1 | -107*
Cc1cc(C)nc(NC(=O)CSc2nc3ccccc3o2)n1 | -153*
O=C(Nc1ccc(Br)cc1Cl)c1ccc2c(=O)n3c(nc2c1)CCC3 | -190*
SMILES | aSyn 5UTR act
C=CCSc1n[nH]c(-c2ccc(OC)cc2)n1 | -165*
COc1cccc(C(=O)N/N=C/C(Br)=C/c2ccccc2)c1 | -135*
CCc1nc2ccc(C(=O)NCCc3ccc(OC)cc3)cc2nc1CC | -138*
Cc1ccc2nc(NC(=O)CSc3nncc(=O)n3N)sc2c1 | -98*
COc1cc(NC(=O)/C=C/c2ccccc2[N+](=O)[O-])cc(OC)c1 | -114*
CC1=CC(=C2C(=O)c3ccccc3C2=O)C=C(C)O1 | -129*
COC(=O)c1sc(NC(=O)c2ccc(C)o2)nc1C | -203*
CCOc1ccc(NC(=O)c2oc3ccccc3c2NC(=O)CC)cc1 | -123*
CC(C)CCNc1nc(N)c([N+](=O)[O-])c(NCC2CCCO2)n1 (stereo not given) | 62
COc1ccc(Nc2nc(-c3c[nH]c4ccccc34)cs2)cc1 | -255*
C/C(=N/NS(=O)(=O)c1ccc(F)cc1)c1ccc(NC(=O)c2ccc(C)o2)cc1 | -72*
COc1ccc(-n2c(C)cc(/C=C3\SC(=S)NC3=O)c2C)cc1 | -152*
c1ccc(-c2nc3c(ccc4ccccc43)[nH]2)nc1 | -157*
C=C(C)CNC(=O)CCc1nnc(C2(c3ccc(Cl)cc3)CCC2)o1 | -98*
CN(C)c1ccc(C(=S)NCc2ccco2)cc1 | -69*
O=C(Nc1cccc2ccccc12)N1N=CCC1c1ccccc1 (stereo not given) | -89*
COc1ccc(-c2nc(-c3ccc(O)cc3O)cs2)cc1OC | -94*
O=C(c1cc2cc(Br)ccc2o1)N1CCCCC1 | -146*
Cc1cc(N2CCOCC2)nc2cc(O)ccc12 | -136*
Cc1ccc(-c2cc(C(=O)N3CCN(c4ccc(F)cc4)CC3)c3ccccc3n2)o1 | -96*
COC(=O)c1c(NC(=O)c2ccc(OC(C)C)cc2)sc2c1CC(C)(C)NC2(C)C | 103
O=C(Nc1nc2c(s1)COc1ccccc1-2)c1cccs1 | -104*
O=C(Nc1ccccc1OC(F)F)c1cc2c(s1)CCC2 | -161*
CC(C)(C)c1ccc(C(=O)c2c[nH]c(C(=O)O)c2)cc1 | -102*
S=C(NCCC1=CCCCC1)Nc1ccc(Cl)cc1 | -110*
SMILES | aSyn 5UTR act
CC(=O)O/N=C(\N)c1ccc(-c2csnn2)cc1 | -128*
CCCCNC(=S)Nc1ccc(-c2nc3ccc(C)cc3s2)cc1 | -159*
Clc1ccc(Cl)c(OCc2cc(-c3ccccc3Cl)on2)c1 | -155*
CCCCC(=O)NC(c1ccc(N(C)C)cc1)c1ccc2cccnc2c1O (stereo not given) | 62
CCCC1CCC(c2ccc(OCC)cc2)=CC1=O (stereo not given) | -216*
COc1ccc(-c2noc(C3CCCN(C(=O)Nc4ccccc4)C3)n2)cc1 (stereo not given) | -102*
COc1cccc(-c2csc(NC(C)=O)n2)c1 | -181*
Clc1ccccc1OCc1nc(-c2ccc(Br)o2)no1 | -83*
COC(=O)C(C(=O)OC)c1ccc(NC(=O)c2cccc(Cl)c2)cc1 | -90*
CCc1nnc(NC(=O)c2sc3nc4c(cc3c2N)CCCCC4)s1 | -138*
Oc1[nH]c2ccccc2c1C=Nc1ccc2c(c1)OCCO2 | -76*
